Data taken from PubChem BioAssay (NCATS).
Records with an inconclusive call do not appear. Activity calls are given as the source filed them. Calls come from the whole dose curve; as a rule, active = well fitted inhibition curve with a large enough effect; inconclusive = small, poorly fitted or top-dose-only effect; inactive = flat fitted curve, though single readings scatter.

Key:
Experiment in all cases: qHTS profiling for inhibitors of Plasmodium falciparum proliferation (AID 504749); note: nearly all actives have a fitted effect of over 60% in size
CP256 = details: P. falciparum in erythrocytes, SYBR Green DNA, 72 h; series mostly up to 28.7 µM
Summary of the method: (§1)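 Infected RBCs, 0.3% parasitemia/2.5% Hct final; cpd 72 h, 37 C, 5% CO2; lysis buffer with saponin/triton/SYBR Green I, o/n RT dark; FI 485/535; norm. to artemisinin (0.29 uM) and DMSO.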

CP260 = details: P. falciparum in erythrocytes, SYBR Green DNA, 72 h; series mostly up to 28.7 µM
Summary of the method: as §1

CP262 = details: P. falciparum in erythrocytes, SYBR Green DNA, 72 h; series mostly up to 28.7 µM
Summary of the method: as §1

CP265 = details: P. falciparum in erythrocytes, SYBR Green DNA, 72 h; series mostly up to 12.8 µM
Summary of the method: as §1

CP266 = details: P. falciparum in erythrocytes, SYBR Green DNA, 72 h; series mostly up to 12.8 µM
Summary of the method: as §1

CP268 = details: P. falciparum in erythrocytes, SYBR Green DNA, 72 h; series mostly up to 28.7 µM
Summary of the method: as §1

CP269 = details: P. falciparum in erythrocytes, SYBR Green DNA, 72 h; series mostly up to 28.7 µM
Summary of the method: as §1

CP286 = details: P. falciparum in erythrocytes, SYBR Green DNA, 72 h; series mostly up to 28.7 µM
Summary of the method: as §1

CP291 = details: P. falciparum in erythrocytes, SYBR Green DNA, 72 h; series mostly up to 28.7 µM
Summary of the method: as §1

CP297 = details: P. falciparum in erythrocytes, SYBR Green DNA, 72 h; series mostly up to 28.7 µM
Summary of the method: as §1

CP305 = details: P. falciparum in erythrocytes, SYBR Green DNA, 72 h; series mostly up to 28.7 µM
Summary of the method: as §1

CP315 = details: P. falciparum in erythrocytes, SYBR Green DNA, 72 h; series mostly up to 28.7 µM
Summary of the method: as §1

CP325 = details: P. falciparum in erythrocytes, SYBR Green DNA, 72 h; series mostly up to 28.7 µM
Summary of the method: as §1

CP329 = details: P. falciparum in erythrocytes, SYBR Green DNA, 72 h; series mostly up to 28.7 µM
Summary of the method: as §1

CP335 = details: P. falciparum in erythrocytes, SYBR Green DNA, 72 h; series mostly up to 12.8 µM
Summary of the method: as §1

DIV14 = details: P. falciparum in erythrocytes, SYBR Green DNA, 72 h; series mostly up to 28.7 µM
Summary of the method: as §1

DIV17 = details: P. falciparum in erythrocytes, SYBR Green DNA, 72 h; series mostly up to 28.7 µM
Summary of the method: as §1

DIV30 = details: P. falciparum in erythrocytes, SYBR Green DNA, 72 h; series mostly up to 28.7 µM
Summary of the method: as §1

Dd2 = details: P. falciparum in erythrocytes, SYBR Green DNA, 72 h; series mostly up to 28.7 µM
Summary of the method: as §1

ECU = details: P. falciparum in erythrocytes, SYBR Green DNA, 72 h; series mostly up to 28.7 µM
Summary of the method: as §1

FAB9 = details: P. falciparum in erythrocytes, SYBR Green DNA, 72 h; series mostly up to 28.7 µM
Summary of the method: as §1

GB4 = details: P. falciparum in erythrocytes, SYBR Green DNA, 72 h; series mostly up to 28.7 µM
Summary of the method: as §1

HB3 = details: P. falciparum in erythrocytes, SYBR Green DNA, 72 h; series mostly up to 28.7 µM
Summary of the method: as §1

ICS = details: P. falciparum in erythrocytes, SYBR Green DNA, 72 h; series mostly up to 28.7 µM
Summary of the method: as §1

JCK = details: P. falciparum in erythrocytes, SYBR Green DNA, 72 h; series mostly up to 28.7 µM
Summary of the method: as §1

N140 = details: P. falciparum in erythrocytes, SYBR Green DNA, 72 h; series mostly up to 28.7 µM
Summary of the method: as §1

P93_24 = details: P. falciparum in erythrocytes, SYBR Green DNA, 72 h; series mostly up to 28.7 µM
Summary of the method: as §1

P94_40 = details: P. falciparum in erythrocytes, SYBR Green DNA, 72 h; series mostly up to 28.7 µM
Summary of the method: as §1

PAD = details: P. falciparum in erythrocytes, SYBR Green DNA, 72 h; series mostly up to 28.7 µM
Summary of the method: as §1

PC15 = details: P. falciparum in erythrocytes, SYBR Green DNA, 72 h; series mostly up to 28.7 µM
Summary of the method: as §1

PC26 = details: P. falciparum in erythrocytes, SYBR Green DNA, 72 h; series mostly up to 28.7 µM
Summary of the method: as §1

PC49 = details: P. falciparum in erythrocytes, SYBR Green DNA, 72 h; series mostly up to 28.7 µM
Summary of the method: as §1

SC27B = details: P. falciparum in erythrocytes, SYBR Green DNA, 72 h; series mostly up to 28.7 µM
Summary of the method: as §1

TAB113 = details: P. falciparum in erythrocytes, SYBR Green DNA, 72 h; series mostly up to 28.7 µM
Summary of the method: as §1

TAB165 = details: P. falciparum in erythrocytes, SYBR Green DNA, 72 h; series mostly up to 28.7 µM
Summary of the method: as §1

W2 = details: P. falciparum in erythrocytes, SYBR Green DNA, 72 h; series mostly up to 12.8 µM
Summary of the method: as §1

Measured: Potency

CNC(C)[C@@H](O)c1ccc(O)cc1 (stereo partly specified)
inactive: all assays above
